Shown are actives, neighbours in structure and some others; about 3.4% of the full set was active somewhere.
PLK1 PBD block = PLK1 (human) polo-box domain binding inhibition | Plk1 PBD binding of FITC phosphopeptide, fluorescence polarization | P53350 | 360,000 compounds, 2.8% hits | Potency, µM, for the others: max response, negative = inhibition, actives largely listed as inhibitors; also: series mostly up to about 57 µM; % is scaled to controls: 0 for no effect and ±100 for the full control effect; nearly all actives have a fitted effect of over 65% in size
Target sequence (P53350 whole entry, looked up, the tested form may be a part): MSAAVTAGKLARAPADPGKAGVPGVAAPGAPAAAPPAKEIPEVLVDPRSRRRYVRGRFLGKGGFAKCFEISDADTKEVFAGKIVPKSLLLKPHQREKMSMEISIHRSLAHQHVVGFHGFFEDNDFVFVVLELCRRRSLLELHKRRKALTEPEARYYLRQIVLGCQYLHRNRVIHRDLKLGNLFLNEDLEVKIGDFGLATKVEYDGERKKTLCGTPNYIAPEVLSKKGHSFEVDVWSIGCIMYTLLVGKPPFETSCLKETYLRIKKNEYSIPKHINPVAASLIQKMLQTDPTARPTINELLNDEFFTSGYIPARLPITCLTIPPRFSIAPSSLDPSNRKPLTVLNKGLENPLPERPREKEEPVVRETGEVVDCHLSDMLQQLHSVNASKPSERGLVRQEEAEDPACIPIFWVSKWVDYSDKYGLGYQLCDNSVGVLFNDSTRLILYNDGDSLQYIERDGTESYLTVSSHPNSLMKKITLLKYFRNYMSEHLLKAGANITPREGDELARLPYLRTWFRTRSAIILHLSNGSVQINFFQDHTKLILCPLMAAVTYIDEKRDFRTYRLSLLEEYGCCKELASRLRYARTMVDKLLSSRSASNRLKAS
PKM2 act = PKM2 (human) enzyme activation; P14618; purified PKM2, Kinase-Glo ATP luminescence, activation; response scale: 0% is enzyme alone, no compound; Potency, µM (series often up to 57.5 µM), for the others: at the highest dose activation, usual class: activators; 260,000 compounds, 0.34% hits; AID 1631; also: % is scaled to controls: 0 for no effect and ±100 for the full control effect; nearly all actives have a fitted effect of over 55% in size
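ATP formation by purified human PK-M2, quantified via coupled luciferase luminescence after 1 h at room temperature with 0.1 mM ADP and 0.5 mM PEP final.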
GCN5L2 inh = inhibitors of human GCN5L2 histone acetyltransferase; Q92830; GCN5L2 HAT assay, ThioGlo1 CoA-SH fluorescence; Potency, µM (doses to about 58.9 µM), without a hit: at the top dose activity change, negative = inhibition, most hits filed as inhibitors; 390,000 compounds, 0.21% hits; also: % is scaled to controls: 0 for no effect and ±100 for the full control effect
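Titration-based screen in which CoA formation is detected via maleimide probe ThioGlo1 (50uM) turning fluorescent on thiol reaction; substrates H3(1-25) 75uM and acetyl-CoA 70uM, GCN5L2 20nM, 20 min incubation at room temperature.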
GLS inhibitor = glutaminase GLS (human) inhibition | GLS enzymatic activity, qHTS titration | Potency, µM (top dose mostly 45.5 µM), for inactives: at the top dose activity change, negative = inhibition, hits mostly inhibitors | 410,000 compounds, 0.21% hits | AID 624170; also: % is scaled to controls: 0 for no effect and ±100 for the full control effect
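hKGA in 45 mM KH2PO4 pH 8.2, 0.02% Tween-20 with pin-transferred compounds; 1 mM L-glutamine (stock) plus glutamate oxidase/HRP/Amplex Red coupling added. Fluorescence read initially and after 30 min at RT.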
Mito fusion yeast = mitochondrial division inhibition or fusion activation. S. cerevisiae fusion-defective mutant growth rescue, CellTiterGlo 48 h. Potency, µM (titrated, usually from 46.1 µM), for the others: at the top dose growth rescue (activation), actives largely listed as activators. AID 485298. 320,000 compounds, 0.23% hits; also: % of control where 0% means no effect; nearly all actives have a fitted effect of over 45% in size
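Luminescent cell viability in 1536-well qHTS format served as the measure of rescued growth in ts fusion-mutant S. cerevisiae cultured on non-fermentable YPEG for 48 hours at 37C.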
VDR inhibitor = blocks the human vitamin D receptor; P11473; VDR-SRC2-3 peptide fluorescence polarization, 2 h; Potency, µM, inactives show max response, negative = inhibition, actives largely listed as inhibitors; 400,000 compounds, 0.93% hits; AID 504847; also: % is scaled to controls: 0 for no effect and ±100 for the full control effect
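Measured by FP: displacement of SRC2-3 coactivator peptide from VDR by library compounds, following a two-hour ambient incubation.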
* hit, by the source's call; ? = inconclusive; / = not tested or not shown; ! = repeats disagree; [ ] = another dose, or the depositor's remark. Calls follow the shape of the dose curve; as a rule, active = well fitted curve in the direction sought with a large enough effect; inconclusive = small, poorly fitted or top-dose-only effect, or another doubt; inactive = no such curve, though single readings can be large; an effect the other way counts as inactive or inconclusive. Potency is read from the fitted curve at half-maximal effect.

SMILES	PLK1 PBD block	PKM2 act	GCN5L2 inh	GLS inhibitor	Mito fusion yeast	VDR inhibitor
COc1ccc(OC)c(C2C(C#N)=C(N)Oc3c2c(C)nn3-c2ccc(C)cc2)c1 (centres undefined)	29.9µM*	4.3%	-2.8%	33.6%	-0.9%	-16.6%
O=C1CC=C2C3CC4N(CCC45c4ccccc4N1C25)CC3=CCO (centres undefined)	2.1%	/	/	3.3%	/	2.9%
CC1(C)CC(=O)C(C2(O)C(=O)NC(=O)NC2=O)=C(O)C1	-9.8%	-0.6%	0.5%	18.9%	-0.4%	44.7µM*
CC(=O)OC1CCC23C(=O)OC45CCC(C6=CC(=O)OC6)C4(C)CCC2C5CCC3(O)C1 (centres undefined)	/	/	1.3%	/	/	6.0%
Cc1nn(-c2ccccc2)c2c1C(c1ccc(F)cc1F)C(C#N)=C(N)O2 (centres undefined)	21.2µM*	4.7%	1.4%	-3.0%	-8.2%	?
O=c1c2ccccc2nc(-c2ccccc2)n1-c1ccccc1	1.3%	1.3%	-2.1%	2.1%	4.1%	-15.6%
O=C(c1cccc(C(F)(F)F)c1)C1CCCN(Cc2ncc[nH]2)C1 (centres undefined)	-5.5%	1.5%	0.159µM*	-13.0%	0.2%	8.1%
CCCOCCN(C(=O)CCl)c1c(CC)cccc1CC	/	/	2.7%	/	/	11.4%
O=C1NC(=O)N(c2ccccc2)C(=O)/C1=C/C=C/c1ccco1	2.38µM*	?	25.8%	27.7%	-1.9%	20µM*
COC(=O)[C@]1(C)CC[C@@]2(C)CC[C@@]3(C)C4=CC=C5C(=CC(=O)C(O)=C5C)[C@@]4(C)CC[C@@]3(C)C2C1 (some centres undefined)	/	/	-16.5%	/	/	3.16µM*
CC(=O)OC1CC(OC2C(O)CC(OC3C(O)CC(O[C@H]4CC[C@]5(C)C6CC[C@]7(C)[C@@H](C8=CC(=O)OC8)[C@@H](O)C[C@]7(O)[C@@H]6CC[C@@H]5C4)OC3C)OC2C)OC(C)C1OC1OC(CO)C(O)C(O)C1O (some centres undefined)	/	/	/	-4.4%	/	/
Cc1ccc(N2C(=O)NC(=O)/C(=C\C=C\c3ccco3)C2=O)cc1	1.89µM*	22.0%	-16.5%	11.7%	-1.8%	?
C[C@@H]1O[C@@H](O[C@H]2CC[C@]3(C=O)C4CC[C@]5(C)[C@@H](C6=CC(=O)OC6)CC[C@]5(O)[C@@H]4CC[C@]3(O)C2)[C@H](O)[C@H](O)[C@H]1O (some centres undefined)	/	/	/	/	/	-0.6%
O=C(O)Cc1ccccc1	/	/	-1.8%	-16.0%	/	8.8%
S=C(SSC(=S)N1CCCCC1)N1CCCCC1	/	/	/	12.6%	/	/
O=C(Nc1ccc(OC(=O)N2CCCC2)cc1)N1CCOCC1	0.3%	-4.9%	1.1%	-8.9%	-5.3%	-9.7%
CN(C)c1ccc(/C=C2\CCCN=C2c2cccnc2)cc1	/	-12.9%	/	/	/	/
c1ccc2c(c1)Sc1ccccc1N2C[C@H]1CN2CCC1CC2	/	/	/	-4.9%	/	/
Cc1cc(N(CCCl)CCCl)ccc1/C=N/NC(=O)c1ccco1	2.4%	-17.1%	-15.3%	-3.0%	1.8%	-8.2%
c1ccc2sc(NC3=NCCN3)nc2c1	2.4%	-5.6%	0.7%	-2.9%	3.16µM*	-12.7%
Cc1ccc(NC(=O)Cn2c(=O)oc3ccccc32)cc1C	21.2µM*	-0.5%	-5.5%	6.6%	-1.5%	?
CCN(c1ccc(C)cc1C)S(=O)(=O)c1nnc(NC(=O)c2ccco2)s1	26.7µM*	/	-2.7%	0.8%	-13.7%	12.2%
O=C(O)CNC(=O)[C@@H](CS)Cc1ccccc1	/	/	12.6µM*	/	/	-0.3%
Cc1cc(N2CCOCC2)ccc1/C=C1\C(=O)NC(=O)N(c2ccccc2)C1=O	11.9µM*	-0.7%	-7.5%	-6.4%	-5.5%	?
COc1ccc(OC)c(N2C(=O)CC(=O)NC2=O)c1	-22.1%	-2.0%[0.46 µM]	-4.6%	2.1%	-1.1%	1.3%
CC1([N+](=O)[O-])COP(=O)(Nc2ccc(Cl)cc2)OC1 (centres undefined)	-3.2%	/	/	1.8%	/	89.1µM*
Cc1cc(/C=C2\C(=O)NC(=O)N(c3ccc(F)cc3)C2=O)c(C)n1-c1ccc(C(=O)O)cc1	?	-1.2%	-2.2%	-7.0%	-9.3%	-5.0%
